# Records with an inconclusive call do not appear. Where a call stands in place of a potency, no number is given. Unmarked numbers belong to inactive results. Active and inactive are the calls of the source. Calls follow the shape of the dose curve; as a rule, active = well fitted inhibition curve with a large enough effect; inconclusive = small, poorly fitted or top-dose-only effect; inactive = flat fitted curve, though single readings scatter.
# Tests used:
# [1] = qHTS profiling for inhibitors of Plasmodium falciparum proliferation (AID 504749); as to all read-outs here: nearly all actives have a fitted effect of over 60% in size; conditions: P. falciparum in erythrocytes, SYBR Green DNA, 72 h; for activity, negative = inhibition: at 28.7 µM (top of the series)
# Procedure, shortened: (§1)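 Quantitative HTS: compounds pinned into medium, infected erythrocytes added (0.3% parasitemia, 2.5% hematocrit), 72 h culture at 37 C under 5% CO2. Saponin/Triton lysis with SYBR Green I, overnight RT, then fluorescence read.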
# 3D7 = experiment: as above; conditions: P. falciparum in erythrocytes, SYBR Green DNA, 72 h; series mostly up to 28.7 µM
# Procedure, shortened: as §1
# 7G8 = experiment: as above; conditions: P. falciparum in erythrocytes, SYBR Green DNA, 72 h; series mostly up to 28.7 µM
# Procedure, shortened: as §1
# AA1029 = experiment: as above; conditions: P. falciparum in erythrocytes, SYBR Green DNA, 72 h; series mostly up to 28.7 µM
# Procedure, shortened: as §1
# AS120 = experiment: as above; conditions: P. falciparum in erythrocytes, SYBR Green DNA, 72 h; series mostly up to 28.7 µM
# Procedure, shortened: as §1
# ATS189 = experiment: as above; conditions: P. falciparum in erythrocytes, SYBR Green DNA, 72 h; series mostly up to 28.7 µM
# Procedure, shortened: as §1
# ATS95 = experiment: as above; conditions: P. falciparum in erythrocytes, SYBR Green DNA, 72 h; series mostly up to 28.7 µM
# Procedure, shortened: as §1
# C2A = experiment: as above; conditions: P. falciparum in erythrocytes, SYBR Green DNA, 72 h; series mostly up to 28.7 µM
# Procedure, shortened: as §1
# CP185 = experiment: as above; conditions: P. falciparum in erythrocytes, SYBR Green DNA, 72 h; series mostly up to 28.7 µM
# Procedure, shortened: as §1
# CP191 = experiment: as above; conditions: P. falciparum in erythrocytes, SYBR Green DNA, 72 h; series mostly up to 28.7 µM
# Procedure, shortened: as §1
# CP192 = experiment: as above; conditions: P. falciparum in erythrocytes, SYBR Green DNA, 72 h; series mostly up to 28.7 µM
# Procedure, shortened: as §1
# CP194 = experiment: as above; conditions: P. falciparum in erythrocytes, SYBR Green DNA, 72 h; series mostly up to 28.7 µM
# Procedure, shortened: as §1
# CP201 = experiment: as above; conditions: P. falciparum in erythrocytes, SYBR Green DNA, 72 h; series mostly up to 28.7 µM
# Procedure, shortened: as §1
# CP203 = experiment: as above; conditions: P. falciparum in erythrocytes, SYBR Green DNA, 72 h; series mostly up to 28.7 µM
# Procedure, shortened: as §1
# CP211 = experiment: as above; conditions: P. falciparum in erythrocytes, SYBR Green DNA, 72 h; series mostly up to 28.7 µM
# Procedure, shortened: as §1
# CP217 = experiment: as above; conditions: P. falciparum in erythrocytes, SYBR Green DNA, 72 h; series mostly up to 28.7 µM
# Procedure, shortened: as §1
# CP237 = experiment: as above; conditions: P. falciparum in erythrocytes, SYBR Green DNA, 72 h; series mostly up to 28.7 µM
# Procedure, shortened: as §1
# CP238 = experiment: as above; conditions: P. falciparum in erythrocytes, SYBR Green DNA, 72 h; series mostly up to 28.7 µM
# Procedure, shortened: as §1
# CP247 = experiment: as above; conditions: P. falciparum in erythrocytes, SYBR Green DNA, 72 h; series mostly up to 28.7 µM
# Procedure, shortened: as §1
# CP215 = experiment: as above; conditions: P. falciparum in erythrocytes, SYBR Green DNA, 72 h; series mostly up to 28.7 µM
# Procedure, shortened: as §1
# Potency is read from the fitted curve at half-maximal effect.
smiles,measurement,setting,value
Cc1ncc[nH]1,"activity, negative = inhibition",[1]; parasite line A,1.23%
same,"activity, negative = inhibition",[1]; parasite line B,14.4%
same,Potency,3D7,inactive
same,Potency,7G8,inactive
same,Potency,AA1029,inactive
same,Potency,AS120,inactive
same,Potency,ATS189,inactive
same,Potency,ATS95,inactive
same,Potency,C2A,inactive
same,Potency,CP185,inactive
same,Potency,CP191,inactive
same,Potency,CP192,inactive
same,Potency,CP194,inactive
same,Potency,CP201,inactive
same,Potency,CP203,inactive
same,Potency,CP211,inactive
same,Potency,CP217,inactive
same,Potency,CP237,inactive
same,Potency,CP238,inactive
same,Potency,CP247,inactive
FC(F)(F)C(F)(F)C(F)(F)C(F)(F)C(F)(F)F,"activity, negative = inhibition",[1]; parasite line A,11%
same,"activity, negative = inhibition",[1]; parasite line B,17.9%
same,Potency,3D7,inactive
same,Potency,7G8,inactive
same,Potency,AA1029,inactive
same,Potency,AS120,inactive
same,Potency,ATS189,inactive
same,Potency,ATS95,inactive
same,Potency,C2A,inactive
same,Potency,CP185,inactive
same,Potency,CP191,inactive
same,Potency,CP192,inactive
same,Potency,CP194,inactive
same,Potency,CP201,inactive
same,Potency,CP211,inactive
same,Potency,CP215,inactive
same,Potency,CP217,inactive
same,Potency,CP237,inactive
same,Potency,CP238,inactive
same,Potency,CP247,inactive
CCC(C(=O)NC(N)=O)c1ccccc1 (stereo unspecified),"activity, negative = inhibition",[1]; parasite line A,-3.47%
same,"activity, negative = inhibition",[1]; parasite line B,11.3%
same,Potency,3D7,inactive
same,Potency,7G8,inactive
same,Potency,AA1029,inactive
same,Potency,AS120,inactive
same,Potency,ATS189,inactive
same,Potency,ATS95,inactive
same,Potency,C2A,inactive
same,Potency,CP185,inactive
same,Potency,CP191,inactive
same,Potency,CP192,inactive
same,Potency,CP194,inactive
same,Potency,CP201,inactive
same,Potency,CP211,inactive
same,Potency,CP215,inactive
same,Potency,CP217,inactive
same,Potency,CP237,inactive
same,Potency,CP238,inactive
same,Potency,CP247,inactive
O=P(O)(O)CP(=O)(O)O,"activity, negative = inhibition",[1]; parasite line A,11.8%
same,"activity, negative = inhibition",[1]; parasite line B,12.6%
same,Potency,3D7,inactive
same,Potency,7G8,inactive
same,Potency,AA1029,inactive
same,Potency,AS120,inactive
same,Potency,ATS189,inactive
same,Potency,ATS95,inactive
same,Potency,C2A,inactive
same,Potency,CP192,inactive
same,Potency,CP194,inactive
same,Potency,CP201,inactive
same,Potency,CP211,inactive
same,Potency,CP215,inactive
same,Potency,CP217,inactive
same,Potency,CP237,inactive
same,Potency,CP238,inactive
same,Potency,CP247,inactive
CCCCC/C=C\C/C=C\C/C=C\CCCCC(=O)O,"activity, negative = inhibition",[1]; parasite line A,-2.11%
same,"activity, negative = inhibition",[1]; parasite line B,-8.25%
same,Potency,3D7,inactive
same,Potency,AA1029,inactive
same,Potency,AS120,inactive
same,Potency,ATS189,inactive
same,Potency,ATS95,inactive
same,Potency,C2A,inactive
same,Potency,CP185,inactive
same,Potency,CP191,inactive
same,Potency,CP192,inactive
same,Potency,CP194,inactive
same,Potency,CP201,inactive
same,Potency,CP203,inactive
same,Potency,CP211,inactive
same,Potency,CP215,inactive
same,Potency,CP217,inactive
same,Potency,CP237,inactive
same,Potency,CP238,inactive
same,Potency,CP247,inactive
Oc1ccc(Cl)c2c1CCC2,"activity, negative = inhibition",[1]; parasite line A,6.7%
same,"activity, negative = inhibition",[1]; parasite line B,4.51%
same,Potency,3D7,inactive
same,Potency,AA1029,inactive
same,Potency,AS120,inactive
same,Potency,ATS189,inactive
same,Potency,ATS95,inactive
same,Potency,C2A,inactive
same,Potency,CP185,inactive
same,Potency,CP191,inactive
same,Potency,CP192,inactive
same,Potency,CP194,inactive
same,Potency,CP201,inactive
same,Potency,CP203,inactive
same,Potency,CP211,inactive
same,Potency,CP215,inactive
same,Potency,CP217,inactive
same,Potency,CP237,inactive
same,Potency,CP238,inactive
same,Potency,CP247,inactive
C=CC[C@@H]1/C=C(\C)C[C@H](C)C[C@H](OC)[C@H]2O[C@@](O)(C(=O)C(=O)N3CCCC[C@H]3C(=O)O[C@H](/C(C)=C/[C@@H]3CC[C@@H](O)[C@H](OC)C3)[C@H](C)[C@@H](O)CC1=O)[C@H](C)C[C@@H]2OC,Potency,[1]; parasite line A,2000 nM (active)
same,Potency,[1]; parasite line B,1260 nM (active)
same,Potency,3D7,891 nM (active)
same,Potency,7G8,1000 nM (active)
same,Potency,AA1029,2000 nM (active)
same,Potency,AS120,1410 nM (active)
same,Potency,ATS189,1000 nM (active)
same,Potency,ATS95,2240 nM (active)
same,Potency,C2A,251 nM (active)
same,Potency,CP185,891 nM (active)
same,Potency,CP191,1260 nM (active)
same,Potency,CP192,3790 nM (active)
same,Potency,CP194,4260 nM (active)
same,Potency,CP201,5360 nM (active)
same,Potency,CP211,4780 nM (active)
same,Potency,CP215,3790 nM (active)
same,Potency,CP217,3160 nM (active)
same,Potency,CP237,708 nM (active)
same,Potency,CP238,1120 nM (active)
same,Potency,CP247,1410 nM (active)
O=C(O[C@H]1CN2CCC1CC2)N1CCc2ccccc2[C@@H]1c1ccccc1,"activity, negative = inhibition",[1]; parasite line A,-23.3%
same,"activity, negative = inhibition",[1]; parasite line B,-19.3%
same,Potency,3D7,inactive
same,Potency,7G8,5620 nM (active)
same,Potency,AS120,inactive
same,Potency,ATS189,inactive
same,Potency,ATS95,inactive
same,Potency,CP185,inactive
same,Potency,CP192,inactive
same,Potency,CP201,inactive
same,Potency,CP203,inactive
same,Potency,CP217,inactive
same,Potency,CP238,inactive
C/C=C/C=C/C(=O)O,"activity, negative = inhibition",[1]; parasite line A,-0.87%
same,"activity, negative = inhibition",[1]; parasite line B,-21%
same,Potency,3D7,inactive
same,Potency,7G8,inactive
same,Potency,AA1029,inactive
same,Potency,AS120,inactive
same,Potency,ATS189,inactive
same,Potency,C2A,inactive
same,Potency,CP185,inactive
same,Potency,CP191,inactive
same,Potency,CP192,inactive
same,Potency,CP201,inactive
same,Potency,CP203,inactive
same,Potency,CP211,inactive
same,Potency,CP217,inactive
same,Potency,CP237,inactive
same,Potency,CP238,inactive
same,Potency,CP247,inactive
CC(C)(C)CC(C)(C)c1ccc(OCCO)cc1,"activity, negative = inhibition",[1]; parasite line A,-21%
same,"activity, negative = inhibition",[1]; parasite line B,-13.8%
same,Potency,3D7,inactive
same,Potency,AA1029,inactive
same,Potency,AS120,inactive
same,Potency,ATS189,inactive
same,Potency,ATS95,inactive
same,Potency,C2A,inactive
same,Potency,CP185,inactive
same,Potency,CP191,inactive
same,Potency,CP192,inactive
same,Potency,CP194,inactive
same,Potency,CP201,inactive
same,Potency,CP203,inactive
same,Potency,CP211,inactive
same,Potency,CP215,inactive
same,Potency,CP217,inactive
same,Potency,CP237,inactive
same,Potency,CP238,inactive
same,Potency,CP247,inactive
Cn1cc(NC(=O)c2cc(NC(=O)c3cc(NC=O)cn3C)cn2C)cc1C(=O)NCCC(=N)N,Potency,[1]; parasite line A,8910 nM (active)
same,Potency,[1]; parasite line B,11200 nM (active)
same,Potency,3D7,10000 nM (active)
same,Potency,7G8,316 nM (active)
same,Potency,AA1029,7080 nM (active)
same,Potency,AS120,7080 nM (active)
same,Potency,ATS189,11200 nM (active)
same,Potency,ATS95,6310 nM (active)
same,Potency,C2A,7940 nM (active)
same,Potency,CP185,11200 nM (active)
same,Potency,CP191,10000 nM (active)
same,Potency,CP203,12000 nM (active)
same,Potency,CP217,7080 nM (active)
same,Potency,CP237,8910 nM (active)
same,Potency,CP238,11200 nM (active)
same,Potency,CP247,6310 nM (active)
CCOC(=O)c1c[nH]c2cc(OCC(C)C)c(OCC(C)C)cc2c1=O,Potency,[1]; parasite line A,39.8 nM (active)
same,Potency,[1]; parasite line B,56.2 nM (active)
same,Potency,3D7,126 nM (active)
same,Potency,7G8,70.8 nM (active)
same,Potency,AA1029,79.4 nM (active)
same,Potency,AS120,44.7 nM (active)
same,Potency,ATS189,63.1 nM (active)
same,Potency,ATS95,89.1 nM (active)
same,Potency,C2A,199 nM (active)
same,Potency,CP185,100 nM (active)
same,Potency,CP191,50.1 nM (active)
same,Potency,CP211,53.6 nM (active)
same,Potency,CP217,70.8 nM (active)
same,Potency,CP237,79.4 nM (active)
same,Potency,CP238,126 nM (active)
same,Potency,CP247,79.4 nM (active)
COc1ccc(/C=N/NC(=O)c2ccncc2)c(C(=O)O)c1OC,"activity, negative = inhibition",[1]; parasite line A,15.9%
same,"activity, negative = inhibition",[1]; parasite line B,-6.37%
same,Potency,3D7,inactive
same,Potency,7G8,inactive
same,Potency,AA1029,inactive
same,Potency,AS120,inactive
same,Potency,ATS189,inactive
same,Potency,ATS95,inactive
same,Potency,C2A,inactive
same,Potency,CP185,inactive
same,Potency,CP191,inactive
same,Potency,CP192,inactive
same,Potency,CP194,inactive
same,Potency,CP203,inactive
same,Potency,CP211,inactive
same,Potency,CP215,inactive
same,Potency,CP217,inactive
same,Potency,CP237,inactive
same,Potency,CP238,inactive
same,Potency,CP247,inactive

# From PubChem BioAssay (NCATS)
